Measured values reported in ChEMBL document CHEMBL4513216, “Probing the Open Global Health Chemical Diversity Library for Multistage-Active Starting Points for Next-Generation Antimalarials” (ACS Infect Dis, 2020).
The campaign covered roughly 69,000 compounds. About 8,600 (12%) showed an effect of 50% or more. The list comes from a sample in which strong results are over-represented; it also holds similar structures and randomly drawn compounds.

Test system: Plasmodium berghei
Assay: Screen against P. berghei liver stage (PbLuc), transformed with Luciferase, at 10uM
Assay type: functional, HepG2
Conditions: tested at 10 uM

Compound | INHIBITION
Cc1ncc(CN(C)CCO)c2cc(C(=O)c3ccc(Br)cc3)oc12 | 36.8%
O=C(NCc1cccc(-n2cncn2)c1)NCC(C1CC1)C1CC1 | 50.2%
COc1ccc(-c2cc(C3=NC(=CN4CCN(C)CC4)NO3)[nH]n2)cc1 | 40.7%
CN(C)CCN1CC[C@@H]2[C@@H]1CCN2C(=O)c1cccc(Cl)c1 | 40.4%
CN(C)Cc1cnc(C2CCN(C(=O)c3cc(F)cc(F)c3)C2)[nH]1 (configuration not stated) | 2.05%
O=C(c1ccncc1)N1CCC2(CC1)CC(Oc1cccnc1)CO2 (configuration not stated) | 35.8%
COc1ccc(OCc2sc(C3(O)CCCNCC3)nc2C)cc1 (configuration not stated) | 31.3%
CC(C)n1cc(-n2cc3nc(N4CCOCC4)[nH]cc-3c2=O)cn1 | 5.18%
c1c(CN2CCCC2)nc2n1CCNC2 | 33.4%
CCS(=O)(=O)CCNC(=O)c1cc2n(n1)CCCO2 | -16.3%
CN(C)C(=O)c1cccc(NC(=O)c2cnn(C)c2)c1 | 52.4%
CC(C)(C)CN1CCC(c2nnc(Cn3ccnc3)n2C2CC2)CC1 | 38%
CN(C)Cc1ccc(N2CCN(CCOCC(F)(F)F)CC2)nc1 | 33.4%
CC(C)C(NC(=O)Cn1ccc(=O)n(C)c1=O)c1ccc(F)cc1 (configuration not stated) | 53.8%
CCN(CC)S(=O)(=O)N1CCCC(c2ncc3c(n2)CCN(C)C3)C1 (configuration not stated) | 43.25%
CNC(=O)c1sccc1N(C)S(=O)(=O)c1ccc(Cl)cc1 | 84.7%
Cc1cc(C(=O)Nc2nc3c(s2)CN(S(=O)(=O)C2CC2)CC3)c(C)o1 | -59.6%
COCCN1CCN(CCCS(C)(=O)=O)CC1C (configuration not stated) | 25.7%
CCc1nc2ccccc2c(=O)n1CC1(O)CCN(C(=O)C(C)C)CC1 | 35.2%
Cc1ccc(N2CCCc3sc(C(=O)NCc4cccnc4)nc32)nn1 | 63.5%
Cc1nccc(C2CCCCN2Cc2ccc(F)cc2)n1 (configuration not stated) | 41.2%
Cc1ccc(C(=O)N2[C@@H]3CC[C@H]2CC(=O)N(C)C3)c(=O)[nH]1 | -1.85%

Compound | INHIBITION
Cc1cc(C(=O)N2CCN[C@H](C)C2)c2ccc(F)cc2n1 | 12.2%
CC(C)OCCCN(Cc1ccncc1)Cc1cc(F)ccc1F | -16.5%
CCn1cnnc1CNC(=O)N1CCC(OCc2ccccc2)CC1 | 23.4%
COCC1c2c(cnn2C)CCN1Cc1ccco1 (configuration not stated) | 35.8%
CC(=O)N[C@@H]1CN(C2CCN(c3cccc(C)c3C)CC2)C[C@H]1C(C)C | 66.1%
CC(Cn1cccn1)Nc1cnc2ccccc2n1 (configuration not stated) | 24.2%
O=C(C1CCCc2[nH]ncc21)N1CCCC1 (configuration not stated) | 17.4%
CC(C)CC(C)N(C)Cc1nnc(-c2ccco2)o1 (configuration not stated) | -17.5%
CN1CCCCC1Cc1nc2c(cc1C(N)=O)CCC2 (configuration not stated) | -107%
O=C(NC[C@H]1OC[C@@H](NC2CCCC2)[C@@H]1O)C1CCCC1 | 30.5%
C[C@@H]1CN(C(=O)CCN2CCCC2)CC[C@@]1(O)C1CCOCC1 | 25.4%
O=C(O)c1ccnc(-c2ccnc(NCCc3ccc(F)cc3)n2)c1 | 8.74%
CC(=O)N1CCC(NC(=O)c2ccc3c(c2O)OC(C)(C)C3)CC1 | 48.2%
CN(C)C(=O)C1CN(Cc2nccs2)CCN(S(C)(=O)=O)C1 (configuration not stated) | 7.52%
COc1cccc(-n2cc(-c3ccnc(N[C@H](CO)C(C)C)n3)cn2)c1 | 5.8%
O=C1CCC(C(=O)Nc2cnn(-c3ccccc3Br)c2)N1 (configuration not stated) | 47%
CN(C)Cc1cnc(CC2CCN(CCc3ccccc3)CC2)cn1 | 9.05%
O=S(=O)(c1cccs1)N1Cc2nc(COCC3CC3)oc2C1 | 30.3%
Cc1nn(C)c(C)c1CC(=O)N1CCC(Nc2cccnn2)CC1 | 53.5%
CN(CC(=O)NCC1CCCCC1)S(=O)(=O)c1cccnc1 | -7.93%
Cn1ccnc1C1CCCN(C(=O)c2ccncc2F)C1 (configuration not stated) | 42.5%
CNC(=O)C1(c2cnccn2)CCCN1C(=O)c1ccc(F)cc1 (configuration not stated) | 3.91%

Compound | INHIBITION
CC(NC(=O)NCCCn1cccn1)c1ccc2c(c1)OCCCO2 (configuration not stated) | -6.7%
Cc1nc(C)n(CC2CCCN2Cc2cc(-c3cccs3)on2)n1 (configuration not stated) | 40.65%
O=C1C(Nc2ncccn2)CCN1c1ccccc1OC(F)F (configuration not stated) | -10.7%
CCn1nc(C)c2nnn(CC(=O)Nc3cccc(F)c3)c(=O)c21 | 15.9%
O=C(N[C@@H]1CN(c2ncccn2)C[C@@H]2CCCO[C@@H]21)c1ccnnc1 | -3.52%
CCc1ocnc1C(=O)N1CCOC(CCCC(C)C)C1 (configuration not stated) | 12.8%
COc1ccc(OC)c(-c2nc(CN(C)Cc3nncn3C)c(C)o2)c1 | 57.8%
CNC(=O)CN1CCOCC2(C1)CN(C(=O)CC(C)C)CCO2 (configuration not stated) | -3.52%
CN(C)C(=O)NC1COC2(CCN(Cc3ccco3)CC2)C1 (configuration not stated) | 27.6%
CC(NCCn1cccn1)c1cc(F)ccc1F (configuration not stated) | 53.8%
CC(C)Cn1cnc(S(=O)(=O)NCCc2nnc3ccccn23)c1 | 12%
Nc1ncc(-c2csc(NC(=O)C[C@H]3COCCN3)n2)cn1 | -7.79%
c1cc(C2CCN(C3CCCCC3)C2)n[nH]1 (configuration not stated) | 18.535%
O=C(NC1CC1)N1CCC2(CC1)C(=O)NCCN2Cc1ccccc1 | 30.9%
CCc1nnc2n1CCN(C(=O)c1ccc3[nH]nnc3c1)C2 | -1.85%
COCCCNC(=O)C(C)(C)N(C)C1CCCC1 | 72.1%
Fc1cccc(CN2CCC(c3cc4ncccc4cn3)CC2)c1F | 52.7%
Cc1ccc(C(=O)N2CCN(CC(C)O)CC2)cc1S(C)(=O)=O (configuration not stated) | -19.6%
COc1ncnc2c1CCN(C(=O)Cc1cccc(F)c1)CC2 | 52.6%
CCc1nc(NC2CCCN(C(=O)c3cccs3)C2)c2cnn(C)c2n1 (configuration not stated) | 32.8%
CC(C)CC(=O)NCC(O)c1c(F)cccc1F (configuration not stated) | 21.8%
Cc1cc(F)c(S(=O)(=O)NCC(C)(C)N)cc1F | 37.6%

Compound | INHIBITION
CC(N1CCN(C(=O)NCc2cccc(C#N)c2)CC1)C(F)(F)F (configuration not stated) | 56.7%
Nc1ncc(-c2ccc(F)cc2)c(C2CCCNC2)n1 (configuration not stated) | 28.3%
O=c1cc(Cn2cncn2)nc2n1CCCN(Cc1ccsc1)C2 | 12.7%
Cc1nc(NCc2noc(C3CCCO3)n2)c2ccsc2n1 (configuration not stated) | 73.2%
c1cc(-c2ccc3c(c2)CCC32CCN(c3nncs3)CC2)ccn1 | 62.8%
COCC[C@]1(O)CCN(C2CCN(C(=O)C3CCC3)CC2)C[C@H]1C | 36.4%
COc1ncccc1CN1C[C@H]2CCN(c3ccc(C)nn3)C[C@H]2C1 | 41.4%
O=C(Cc1ccccc1F)NCCN1CCOCC1 | 68.4%
O=C(O)c1ccccc1-c1ccc(CN2CCC(CO)C2)cn1 (configuration not stated) | 33.2%
COc1ncc(NCc2ccc(Cl)c(Cl)c2)cc1C(N)=O | 71.8%
CCOC1CCCN(C(=O)c2ccccc2NCc2cccnc2)C1 (configuration not stated) | 16.8%
COC(=O)c1cc2c(OC)c(C)c(OC)cc2[nH]1 | -1.45%
CCN(C)c1ncnc2c1CCN(Cc1ccsc1)CC2 | -14.1%
CCCNC(=O)c1ccc2c(c1)C(=O)N(CC(C)C)C2=O | 31.8%
COCC(=O)NCc1cc(=O)n2c(n1)CN(Cc1ccsc1)CCC2 | 41.5%
Cc1cc(C(=O)N2CCCCC2c2nc3cc(F)ccc3[nH]2)nn1C (configuration not stated) | 10.7%
COc1cc(C(=O)NS(=O)(=O)c2cccc(C#N)c2)cc(OC)c1C | 22.3%
Cc1cccc(CNC(=O)N(CCCO)C2CCc3ccccc32)n1 (configuration not stated) | -14.6%
CNC(=O)C1Cn2ccnc2C2(CCN(Cc3nccs3)CC2)O1 (configuration not stated) | 55.5%
O=C(CC1CC1)NC[C@]12COC[C@H]1CN(c1ncc(F)cn1)C2 | 1.48%
Cc1nc2c(c(NCCNC(=O)C(C)C)n1)Cc1ccccc1OC2 | -0.55%
Cn1cnc(S(=O)(=O)N2C[C@H](OCC3CC3)[C@H]3OCCC[C@H]32)c1 | 40.8%

Compound | INHIBITION
Cc1ccc(N2CCN(C(=O)CCc3n[nH]c(C)n3)CC2=O)cc1 | 2.7%
O=C(c1cccnc1O)N1CCOC(c2ccc(Cl)cc2)C1 (configuration not stated) | 68.6%
CC1=N[C@@]2(CC[C@@H]3CN(C(=O)NCCc4ccccc4)C[C@@H]32)C(=O)N1 | 13.6%
Cc1n[nH]c(C2CN(C(=O)CCCn3cccn3)CCO2)n1 (configuration not stated) | -22.1%
O=C1NC2(CCN(CC(=O)N3CCOCC3)CC2)Nc2ccccc21 | 3.5%
CNC(=O)C(C)(C)N(C)C(=O)c1cc(COc2ccccc2OC)[nH]n1 | -4.23%
OC1(Cn2ccc3ncccc32)CCN(Cc2ccccn2)CC1 | 50.6%
c1cncc(OCc2nc(C3CC3)nn2-c2ccc3c(c2)OCCO3)c1 | 25.4%
Cc1cc(C)n(CCCN(C)Cc2cn[nH]c2-c2ccc(F)cc2)n1 | 14%
CC(C)(C)C(=O)N1CCC2(CNS(=O)(=O)c3cnccc3O2)C1 (configuration not stated) | 53.2%
Cc1cc(-c2cc(N)c(=O)n(CC(=O)NC3CCCC3)n2)c(C)o1 | 18.27%
Cc1nc(C)n(CC2CCCN2Cc2nc(-c3ccccn3)no2)n1 (configuration not stated) | 32.7%
Cc1cc(=O)[nH]c(-n2nc(C)c(CCC(=O)NCc3cccs3)c2C)n1 | 72.2%
COCCn1cc2c(n1)C(CNCc1nccs1)OCC2 (configuration not stated) | 26.3%
Cn1c(CN2CCCC2)nnc1C1CCCN(C(=O)N2CCOCC2)C1 (configuration not stated) | 5.78%
Cc1cccc(CN2CCN3C[C@H](Oc4cncnc4)C[C@H]3C2)n1 | 37.6%
O=C(NCC1CCS(=O)(=O)C1)N(Cc1ccco1)C1CC1 (configuration not stated) | 38.2%
CCc1nc(CN2CCOC(Cn3cncn3)C2)no1 (configuration not stated) | -7.31%
CS(=O)(=O)NCC1CCCN(C(=O)c2cccc(F)c2)C1 (configuration not stated) | 38.5%
